Screens deposited in PubChem by National Center for Advancing Translational Sciences (NCATS).
An excerpt weighted towards active compounds, which were near 2.1% of everything screened.
B2AR arrestin – agonists driving beta-arrestin recruitment to human beta2-adrenergic receptor | P07550 | 0.02% of 330,000 active | Potency, µM (top dose mostly 46.1 µM), actives largely listed as activators | beta-arrestin recruitment to beta2AR, cell-based reporter | AID 492947; note: nearly all actives have a fitted effect of over 65% in size
Target sequence (P07550 whole entry, looked up): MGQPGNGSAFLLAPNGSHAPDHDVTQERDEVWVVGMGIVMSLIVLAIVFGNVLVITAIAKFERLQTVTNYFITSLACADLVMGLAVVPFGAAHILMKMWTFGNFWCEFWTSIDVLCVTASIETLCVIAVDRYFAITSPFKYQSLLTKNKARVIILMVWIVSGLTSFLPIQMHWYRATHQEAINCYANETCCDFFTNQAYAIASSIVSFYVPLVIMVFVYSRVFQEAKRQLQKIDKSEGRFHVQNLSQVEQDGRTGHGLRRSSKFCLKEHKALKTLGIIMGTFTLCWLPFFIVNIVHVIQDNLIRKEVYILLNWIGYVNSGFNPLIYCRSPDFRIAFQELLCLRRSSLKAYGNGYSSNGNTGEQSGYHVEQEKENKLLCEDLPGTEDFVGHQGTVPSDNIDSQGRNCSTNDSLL
uPA generation – cell surface uPA generation inhibition. 0.31% of 330,000 active. cell surface uPA generation assay, qHTS. Potency, µM (highest dose often 38.3 µM), hits mostly inhibitors. AID 540303; active = well fitted inhibition curve with a large enough effect; inconclusive = small, poorly fitted or top-dose-only effect; inactive = no such curve, though single readings can be large or run the other way; tested in mouse RAW 264.7 cells; note: nearly all actives have a fitted effect of over 55% in size
ClpP mod – qHTS Assay for Activators of ClpP | ATP-dependent Clp protease proteolytic subunit (Bacillus subtilis (strain 168)), P80244 | purified B. subtilis ClpP, FRET peptide cleavage, 20 min | Potency, µM (series often up to 57.5 µM) | 1.9% of 340,000 active; active = well fitted falling curve with a large enough effect; inconclusive = small, poorly fitted or top-dose-only effect; inactive = no such curve, though single readings can be large or run the other way; note: the source files actives as falling curves though it sought activators and does not explain the sign; nearly all actives have a fitted effect of over 65% in size
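ClpP 10 microg/mL final, pH 8 Tris/KCl buffer with BSA, glycerol, Tween-20; compound pinned in; FRET-FV substrate; RT 20 min; Ex320/Em430; ΔFRET vs ADEP 5.8 microM, DMSO, no enzyme.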
p53 reactivation – re-activators of mutant p53; Potency, µM (series often up to 92.2 µM), actives largely listed as activators; H1299 p53-A138V BP100-luciferase reporter, luminescence, 24 h; 0.063% of 320,000 active; note: nearly all actives have a fitted effect of over 45% in size
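H1299 (p53-null), stable ts p53-A138V + BP100-Luc; 1000 cells/well, Opti-MEM/10% FBS; cpd 4 pt, 1:5; 24 h, 37 deg C, 5% CO2; detection reagent 10 min RT; luminescence.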
Giardia kill – kills Giardia lamblia | Giardia lamblia trophozoite viability | activity change, % at 7.66 µM, hits read low | 0.15% of 340,000 active; in the data active = activity change below about -80%; inconclusive = between about -30% and that limit;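 note: parasites exposed to compound for two days anaerobically before the ATP read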
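Trophozoite viability was measured as ATP-dependent luminescence, read 15-30 min after reagent addition. Before that, parasites at 100 cells/well were exposed to compounds for 48 h, anaerobically, at 37 deg C.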
Mito fusion yeast – inhibitors of mitochondrial division or activators of mitochondrial fusion; S. cerevisiae fusion-defective mutant growth rescue, CellTiterGlo 48 h; Potency, µM (titrated, usually from 46.1 µM), hits mostly activators; 0.23% of 320,000 active; note: nearly all actives have a fitted effect of over 45% in size
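Compounds are tested for their ability to restore growth of mitochondrial fusion-defective yeast strains at non-permissive 37C in YPEG medium over 48 hours. Viability is quantified by luciferase luminescence.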
Large screens that a line does not name were inactive. Unless noted, calls come from the whole dose curve; as a rule, active = well fitted curve in the direction sought with a large enough effect; inconclusive = small, poorly fitted or top-dose-only effect, or another doubt; inactive = no such curve, though single readings can be large; an effect the other way counts as inactive or inconclusive.

COc1cccc(/C=N/Nc2nc3ccccc3n3cnnc23)c1O	p53 reactivation 32µM
Cc1ccccc1C(=O)Nc1cc(S(=O)(=O)N2CCCCC2)ccc1N1CCN(C)CC1	none
Cc1ccc(NC(=O)c2c(NC(=O)Cc3ccccc3)sc3c2CCCC3)cc1	ClpP mod 22µM (no result: B2AR arrestin, uPA generation, p53 reactivation, Mito fusion yeast)
O=[N+]([O-])c1cc(S(=O)(=O)C(F)(F)F)ccc1Sc1nc2ccccc2[nH]1	ClpP mod 25.1µM
O=C(OCc1cc(=O)n2nc(-c3cccs3)sc2n1)c1ccc(Cl)cc1	none (no result: B2AR arrestin, uPA generation, p53 reactivation, Giardia kill, Mito fusion yeast)
COc1cccc(OC(=O)CSc2nnc(-c3cccs3)o2)c1	none (no result: B2AR arrestin, uPA generation, p53 reactivation, Giardia kill, Mito fusion yeast)
CN(C)c1ccc(C(CNS(=O)(=O)c2ccc(Br)cc2)N2CCCC2)cc1 (configuration not stated)	none (no result: B2AR arrestin, uPA generation, p53 reactivation, Giardia kill, Mito fusion yeast)
Cc1cc(NS(=O)(=O)c2ccc(NC(=O)C(C)Oc3ccc4c(C)cc(=O)oc4c3)cc2)no1 (configuration not stated)	ClpP mod 25.1µM
Cn1nc(-c2ccncc2)nc2c(=O)n(C)c(=O)nc1-2	Giardia kill -88 (no result: B2AR arrestin, uPA generation, p53 reactivation, Mito fusion yeast)
CC(NC(=O)c1cccc(S(=O)(=O)N2CCN(Cc3ccccc3)CC2)c1)c1ccc(Br)cc1 (configuration not stated)	ClpP mod 25µM
Cn1c(=O)c2c(c3ccccc31)OC(=O)CC2c1cccc(Cl)c1 (configuration not stated)	ClpP mod 11.2µM (no result: B2AR arrestin, uPA generation, p53 reactivation, Giardia kill)
O=C(N/N=C/c1ccc2cccc(OCc3ccccc3)c2n1)c1ccc(Br)cc1	ClpP mod 4µM
COc1ccc(NC(=O)CSc2nnc3ccc(-c4ccccn4)nn23)cc1	ClpP mod 15.8µM
Cc1cc(OCc2nn[nH]n2)c2c(C)c(Cc3ccccc3)c(=O)oc2c1	ClpP mod 32µM
Cc1ccc2cc(C(c3nnnn3C3CCCC3)N(Cc3ccccc3)Cc3ccco3)c(=O)[nH]c2c1 (configuration not stated)	ClpP mod 22µM, p53 reactivation inconclusive
COc1ccc2c(c1)CC/C(=C\Nc1ccc3c(c1)OCO3)C2=O	uPA generation inconclusive
Cc1ccc(NC(=S)N(C)C)cc1C	none
CCOc1ccc(C(=O)Nc2cc(-c3ccccc3)no2)cc1	none (no result: B2AR arrestin, uPA generation, p53 reactivation, Giardia kill, Mito fusion yeast)
COc1cc(C(CC(=O)NCc2ccc(F)cc2)N2Cc3ccccc3C2=O)cc(OC)c1OC (configuration not stated)	none (no result: B2AR arrestin, uPA generation, p53 reactivation, Giardia kill, Mito fusion yeast)
c1ccc(-c2noc(-c3cccnc3)n2)cc1	none (no result: B2AR arrestin, p53 reactivation)
O=C(Nc1ccc(S(=O)(=O)NCc2ccccc2)cc1)C1CCCCC1	ClpP mod 25µM
COCCOC(=O)C1=C(C)NC2=C(C(=O)CC(C)(C)C2)C1c1cccnc1 (configuration not stated)	ClpP mod 28µM
CC1CCN(c2nc3ccc(C(=O)NCCCN4CCCCC4C)cc3s2)CC1 (configuration not stated)	uPA generation 11.2µM (no result: p53 reactivation)
COc1ccc(C(c2nnnn2C(C)(C)C)N2CCN(c3nc4ccccc4s3)CC2)cc1 (configuration not stated)	ClpP mod 25.1µM, p53 reactivation inconclusive
CCOC(=O)c1[nH]c2cc3c(cc2c1NC(=O)CN1CCC(C)CC1)OCO3	ClpP mod 11.2µM
COc1ccc(Br)cc1C1NC(=O)c2c(sc3c2CCN(C)C3)N1 (configuration not stated)	none
COC(=O)[C@]1(Cc2ccccc2)N[C@H](c2ccc(-c3cc(C(C)=O)cs3)cc2)[C@@H]2C(=O)N(C)C(=O)[C@@H]21	ClpP mod 18µM
CCOc1ccccc1CNC(=O)c1ccc(Cn2c(SCc3ccccc3)nc3cccnc32)cc1	ClpP mod 16µM (no result: B2AR arrestin, uPA generation, p53 reactivation, Giardia kill, Mito fusion yeast)
COc1ccccc1CNC(=O)CSc1nc(=O)[nH]c2c1CCCC2	none (no result: B2AR arrestin, uPA generation, p53 reactivation, Giardia kill, Mito fusion yeast)
CCOC(=O)c1cccnc1SCc1cc(=O)n2ccccc2n1	ClpP mod 31.6µM, p53 reactivation inconclusive (no result: uPA generation)
CC(C)NC(=O)CCCc1cn(C)c2ccccc12	ClpP mod 32µM
N#Cc1c(N)nc(SCC(=O)NC2CCCCC2)c(C#N)c1-c1ccc(Cl)cc1	ClpP mod 28µM (no result: uPA generation)
CCOC(=O)c1ccc(NC(=O)CCc2c(C)nc3nc[nH]n3c2=O)cc1	none (no result: B2AR arrestin, uPA generation, p53 reactivation, Giardia kill, Mito fusion yeast)
COc1ccc(NC(=O)c2oc3ccccc3c2NC(=O)Cc2coc3cc(C)ccc23)cc1	none (no result: B2AR arrestin, uPA generation, p53 reactivation, Giardia kill, Mito fusion yeast)
